BoNT F protease: BoNT F light chain protease inhibition; Multiplex microsphere protease cleavage assay, flow cytometry; inhibition, % at 10 µM; 360,000 compounds, 0.22% hits; in the data active means inhibition above about 35%, passing the limit was not always enough; inconclusive means no clear call, values can overlap the other calls
GDH-TPI counter: inhibits GDH-TPI coupling enzymes, artifact for Mtb FBA screen; AID 588335; 360,000 compounds, 1.2% hits; GDH-TPI coupled enzyme counterscreen, NADH absorbance; inhibition, % at 4.8 µM; in the data active means inhibition above about 30%
BoNT A protease: blocks Botulinum neurotoxin A light chain protease; 360,000 compounds, 0.17% hits; inhibition, % at 10 µM; multiplex microsphere protease substrate cleavage, flow cytometry
Autofluor counter: counter-screen for toxin protease inhibitors: compound fluorescence; compound autofluorescence counterscreen, microsphere flow cytometry; active compounds read high; fluorescence intensity (concentration not given with the values); 360,000 compounds, 3.1% hits; AID 624483; in the data active means fluorescence intensity above about 16000; inconclusive means no clear call, values can overlap the other calls
FBA Mtb inh: Mtb fructose-bisphosphate aldolase inhibition; 360,000 compounds, 2.3% hits; inhibition, % at 1 µM; purified M. tuberculosis FBA, fluorescence read-out; in the data active means inhibition above about 27%
Target sequence (P9WQA3 whole entry, looked up): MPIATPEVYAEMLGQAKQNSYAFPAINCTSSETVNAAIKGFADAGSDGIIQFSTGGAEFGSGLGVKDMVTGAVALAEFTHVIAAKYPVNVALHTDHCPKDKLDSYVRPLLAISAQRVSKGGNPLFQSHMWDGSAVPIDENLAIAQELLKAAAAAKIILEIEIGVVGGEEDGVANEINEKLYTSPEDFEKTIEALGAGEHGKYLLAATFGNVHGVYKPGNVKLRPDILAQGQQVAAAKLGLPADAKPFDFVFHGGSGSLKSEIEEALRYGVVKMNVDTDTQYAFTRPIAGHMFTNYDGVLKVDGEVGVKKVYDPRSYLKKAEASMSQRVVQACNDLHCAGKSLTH
Anthrax LF prot: anthrax lethal factor protease inhibition. AID 588501. inhibition, % at 10 µM. 360,000 compounds, 0.12% hits. multiplex microsphere protease cleavage assay, LF
Hits are given with their value; i = inactive; ? = inconclusive; nt = no result given; + = active, no number. Hits are enriched below; roughly 6.7% of the tested compounds scored in any of these assays. Unless noted, no stated cut-off is given here; in the data, active means inhibition above about 30%; inconclusive means no clear call, values can overlap the other calls; inactive means below that.

SMILES	BoNT F protease	GDH-TPI counter	BoNT A protease	Autofluor counter	FBA Mtb inh	Anthrax LF prot
O=C(O)COc1ccc(F)cc1Br	i	i	i	i	i	i
O=C(CCC1CCCC1)N1CCN(C(=O)c2ccco2)CC1	i	i	i	i	135	i
N#C/C(=C(\O)c1ccco1)c1ccccn1	i	i	i	i	i	i
COc1ccc(C(CNC(=O)c2cccc(S(=O)(=O)N(C)c3ccccc3)c2)N2CCCC2)cc1 (stereo not drawn)	i	i	i	59722	i	i
CCN(CC)c1ccc(/C=N/NC(=O)c2ccco2)c(O)c1	nt	41	nt	nt	i	nt
Cc1ccc(/C=N/NC(=O)c2nnn(-c3nonc3N)c2C(C)C)o1	nt	44.4	nt	nt	i	nt
COc1ccc(C2C(C(=O)/C=C/c3ccco3)=C(O)C(=O)N2CCN2CCOCC2)cc1 (stereo not drawn)	i	i	i	i	i	i
Cn1c2ccccc2c(=O)c2ccc(F)cc21	i	i	i	i	191	i
CC1=C(C(=O)N(C)C)CC(CC(=O)NCc2cccs2)C(=O)N1Cc1ccccc1 (stereo not drawn)	i	i	i	i	i	i
O=C(Cn1ccc(C(F)(F)F)n1)NNC(=O)c1ccco1	i	i	i	i	i	i
Cc1cc(C)n(-c2cccc(CN3CCC(CO)(Cc4ccccc4)CC3)c2)n1	i	i	i	i	i	i
Cn1c(=O)[nH]c(=O)c2c1nc(Br)n2CCCSc1nc2ccccc2o1	i	i	?	17409	i	i
Cc1cccc(NC(=O)CNC(=O)COC(=O)c2ccc(C(C)(C)C)cc2)c1C	i	i	i	i	i	i
Cc1ccc(-c2ccc(S(=O)(=O)N3CCCC3)cc2)cc1	i	i	i	i	i	i
Cn1c(=O)c2cc(NC(=O)Nc3cccnc3)ccc2n1Cc1cccc(C(F)(F)F)c1	i	i	i	i	114.4	i
COc1ccc(C2CC(=O)N(c3ccccc3)C3=C2C(=O)CCC3)cc1 (stereo not drawn)	?	i	i	i	i	i
CCC(CC)C(=O)Nc1cccc(C(=O)Nc2ccc(S(=O)(=O)Nc3ccc(C)cc3)cc2)c1	i	i	i	22769	i	i
Cn1c(=O)c2[nH]c(SCCN)nc2n(C)c1=S	i	i	i	i	i	i
CCCNC(=O)c1cccc(NC(=O)C(C)C)c1	i	i	i	i	i	i
CCN(C[C@H]1N[C@@](C)(C(=O)OC)[C@H]2C(=O)N(C)C(=O)[C@@H]12)C(C)=O	i	i	i	i	i	i
O=C1c2oc3ccccc3c(=O)c2C(c2cccc(Br)c2)N1Cc1ccco1 (stereo not drawn)	i	i	i	20275	i	i
Cc1ccc(/C=N/N=C/c2ccc(C)cc2)cc1	i	i	i	i	i	i
CC(C)(C)c1ccc(C(=O)NCC(=O)OCC(=O)N2CCN(S(=O)(=O)c3ccc(Cl)cc3)CC2)cc1	i	i	i	i	i	i
CC(c1ccccc1)N1C(=O)/C(=C/c2ccncc2)SC1=S (stereo not drawn)	i	i	i	i	i	i
COc1cc(C(=O)C(=O)c2ccc(OC)c(OC)c2)ccc1O	i	31.6	i	i	i	i
SMILES	BoNT F protease	GDH-TPI counter	BoNT A protease	Autofluor counter	FBA Mtb inh	Anthrax LF prot
CCc1cc2c(CN3CCN(CCO)CC3)cc(=O)oc2cc1O	i	i	i	i	186.5	i
Cc1cc(C)nc(N/N=C/C2=C(N3CCOCC3)C(=C/c3ccccc3)/CC2)n1	i	32	i	i	i	i
CN(C)c1ccc(P(=O)(OCc2ccccc2)C(O)c2ccncc2)cc1 (stereo not drawn)	nt	i	nt	nt	i	nt
Cc1c(CC(=O)NCC(=O)O)c(=O)oc2cc3c(cc12)CCC(C)(C)O3	i	i	i	i	+	i
O=C(CSc1nccc(=O)[nH]1)c1ccccc1Br	i	i	i	16683	i	i
Cc1ccc(CN2CCNC(=O)C2CC(=O)O)cc1 (stereo not drawn)	i	i	i	i	i	i
CC(C)CC(=O)NC(c1ccccc1Cl)c1c(O)ccc2ccccc12 (stereo not drawn)	i	i	i	i	i	i
CCC(CC)=N/N=C/c1c(O)n(CC)c2cc(C3=NNC(=O)CC3)ccc12	i	i	i	i	i	i
Cc1nn(Cc2ccccc2)c(Cl)c1C(=O)NCc1ccc(C)n1C	i	i	?	19508	i	i
CC(=O)Nc1cc2c(cc1[N+](=O)[O-])-c1ccccc1C2O (stereo not drawn)	i	i	i	i	i	i
O=C(COC(=O)c1ccccc1NS(=O)(=O)c1cccs1)NC1CCCCC1	45.1	i	i	i	i	i
CC(c1ccc(Cl)cc1)n1c(-c2ccc3ccccc3n2)n[nH]c1=S (stereo not drawn)	i	i	i	i	i	i
CCc1ccc(NC(=O)Cc2cn(C)c3ccccc23)cc1	i	i	i	i	i	i
CC(C)CC(=O)N1CCC(O)(CS(=O)(=O)Cc2ccc(Cl)cc2)CC1	i	i	i	i	i	i
NC(=S)N=Nc1c(O)[nH]c2c(Cl)cc(Cl)cc12	i	37	i	i	i	i
COc1cccc(NC(=O)c2cnsn2)c1	i	i	i	17160	i	i
C=CCC1S/C(=N/N=C/c2cccs2)NC1=O (stereo not drawn)	i	53	i	i	i	i
Cc1cnn(C2CCN(C)CC2)c1N	i	i	i	16760	i	i
COc1ccc(CN(Cc2cc3cc(OC)c(OC)cc3[nH]c2=O)C(=O)NC2CCCCC2)cc1	i	i	i	22119	i	i
COc1ccccc1NC(=O)c1nnn(CC(=O)Nc2cccc(SC)c2)c1N	i	i	i	22055	i	i
CC1(C)Cc2c(C#N)c(N3CCN(C(=O)c4ccccc4)CC3)nc(Cc3ccccc3)c2CO1	i	i	i	i	i	i
CC(=O)Nc1nc(SCc2ccc(Cl)cc2Cl)n[nH]1	i	i	?	19910	i	i
CCn1c2ccccc2c2cc(NC(=O)CNCc3ccccc3OC)ccc21	i	i	i	i	i	i
C=CCN1C(=O)CSc2ccc(C(=O)N3CCC4(CC3)OCCO4)cc21	i	i	i	17917	i	i
CN1CCN(CCCNC(=O)c2ccc3c(c2)N(Cc2ccc(F)cc2)CCS3)CC1	i	i	i	i	159	i
SMILES	BoNT F protease	GDH-TPI counter	BoNT A protease	Autofluor counter	FBA Mtb inh	Anthrax LF prot
COc1ccc(Cc2nc3ccc(S(=O)(=O)N4CCOCC4)cc3[nH]2)cc1OC	i	i	i	24349	i	i
CC(=O)Nc1ccc(C(=O)NNC(=O)CCc2ccccc2)cc1	i	i	i	23567	i	i
Nc1ccc(Oc2ccc([N+](=O)[O-])cc2[N+](=O)[O-])cc1	i	33	i	i	i	i
Cc1cc(=O)[nH]c(SCc2nc3ncccn3c2Br)n1	i	i	i	24282	i	i
COc1ccc(CNC(=O)/C=C/c2cc([N+](=O)[O-])ccc2OC(F)F)cc1	i	i	?	16762	i	i
Cc1c(C)c2c(OCC(=O)NC3CC3)cc3c(c2oc1=O)CCC(C)(C)O3	i	i	i	i	+	i
CCOC(=O)Cc1csc(NC(=O)CSc2nnc(-c3ccc(NS(=O)(=O)CC)cc3)o2)n1	i	i	i	21681	i	i
Cc1ccccc1-c1nc(CS(=O)CC(=O)NCCN2CCN(Cc3ccccc3)CC2)c(C)o1 (stereo not drawn)	i	i	?	21943	i	i
